Measurements reported in PubChem BioAssay (NCATS).
Results filed as inconclusive are left out. Calls of active or inactive are those of the source. Calls come from the whole dose curve; as a rule, active = well fitted cell-killing curve with a large enough effect; inconclusive = small, poorly fitted or top-dose-only effect, or effect the other way; inactive = no such curve, though single readings can be large or run the other way.

Experiment: Viability qHTS for spleen associated tyrosine kinase inhibitor (SYKi) drug resistant MV4-11 cells (AID 1963824); note: nearly all actives have a fitted effect of over 35% in size
Conditions: SYKi-resistant MV4-11 viability, CellTiter-Glo, 72 h; series mostly up to 45 µM; viability, % of control: at the top concentration
Procedure, shortened: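 CellTiter-Glo luminescence, read 10 min after reagent addition, reports viability after a 72 hr compound exposure. Cells are an MV4-11 line made resistant to SYK inhibition, seeded at 500 per well onto compound-containing plates.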
Potency is the fitted concentration of half-maximal effect.

| SMILES | viability, % of control | Potency |
| --- | --- | --- |
| CC(=O)CCC1=C(C)C(O[C@@H]2O[C@H](CO)[C@@H](O)[C@H](O)[C@H]2O)C(O)CC1(C)C (stereo not given in full) | 85.5% (inactive) |  |
| CC(O)(CC(=O)O)CC(=O)O[C@@H]1[C@@H](O)[C@H](OCCc2ccccc2)O[C@H](CO)[C@H]1O (stereo not given in full) | 96.2% [at 17.3 µM] (inactive) |  |
| COC(=O)c1ccc(O[C@@H]2O[C@H](CO)[C@@H](O)[C@H](O)[C@H]2O)c(OC)c1 | 81.4% (inactive) |  |
| COc1nnc2ccc(N3CCC(c4ccc(OCCN5CCN(C)C(=O)[C@H]5C)cc4)CC3)nn12 |  | 0.0372 µM (active) |
| C=C[C@H]1[C@H](O[C@@H]2O[C@H](CO)[C@@H](O)[C@H](O)[C@H]2O)OC=C(C(=O)OC)[C@H]1C/C=C(/C=O)[C@@H]1C(C(=O)OC)=CO[C@@H](O[C@@H]2O[C@H](CO)[C@@H](O)[C@H](O)[C@H]2O)[C@@H]1C=C | 103% [at 17.3 µM] (inactive) |  |
| CO[C@H]1C[C@@H]2CC[C@@H](C)[C@@](O)(O2)C(=O)C(=O)N2CCCC[C@H]2C(=O)O[C@H]([C@H](C)C[C@@H]2CC[C@@H](OC(=O)C(C)(CO)CO)[C@H](OC)C2)CC(=O)[C@H](C)/C=C(\C)[C@@H](O)[C@@H](OC)C(=O)[C@H](C)C[C@H](C)/C=C/C=C/C=C/1C |  | 10.2 µM (active) |
| Cc1cc(OCCCS(C)(=O)=O)cc(C)c1-c1cccc(COc2ccc(C3=CC(=O)NS3=O)cc2)c1 (stereo not given) |  | 5.17 µM (active) |
| O=c1cc(-c2ccccc2)oc2ccc(O)cc12 |  | 14.6 µM (active) |
| COC(=O)C[C@H]1C(C)(C)[C@H](OC(=O)c2ccccc2)C2CC3=C4CC(=O)O[C@@H](c5ccoc5)[C@]4(C)CCC3[C@@]1(C)C2=O (stereo not given in full) |  | 10 µM (active) |
| CC(=O)C1=C(O)C2c3c[nH]c4cccc(c34)CC2C(C)(C)N(C)C1=O (stereo not given) |  | 23.1 µM (active) |
| CC(=O)OC1C(O)CC2(C)C(CCC3(C)C2CC=C2C4C5(CCC(CO[C@@H]6O[C@H](CO)[C@@H](O)[C@H](O)[C@H]6O)(OC5=O)C4(C)O)C(O)CC23C)C1(C)C (stereo not given in full) | 68.8% [at 17.3 µM] (inactive) |  |
| C=CC(=O)N[C@H]1CCOC[C@H]1Nc1ncc2cc(-c3c(Cl)c(OC)cc(OC)c3Cl)ccc2n1 |  | 20.9 µM (active) |
| N#Cc1cnc2cnc(NCc3cccnc3)cc2c1Nc1ccc(F)c(Cl)c1 |  | 3.66 µM (active) |
| O=C(O)c1ccnc(-c2cc(C(=O)NCCc3ccccc3)ccn2)c1 | 74.1% (inactive) |  |
| COc1cc(NC(=O)c2cccc(-n3cc(NC(=O)Nc4cccc(C)c4)cn3)c2)cc(OC)c1OC |  | 9.2 µM (active) |
| N#CC(CCCN1CCC(O)(c2ccc(Cl)cc2)CC1)(c1ccccc1)c1ccccc1 |  | 5.8 µM (active) |
| C=C(C)[C@H]1CC[C@]2(C(=O)O)CC[C@]3(C)C(CCC4[C@@]5(C)CCC(=O)C(C)(C)C5CC[C@]43C)C12 (stereo not given in full) |  | 1.42 µM (active) |
| CC(=O)O[C@@H]1CC2C(C)(C)C(=O)C=C[C@]2(C)C2CC[C@@]3(C)[C@H](c4ccoc4)OC(=O)[C@H]4O[C@]43[C@@]21C (stereo not given in full) |  | 7.09 µM (active) |
| CC1(C)CC[C@]2(C(=O)O)CC[C@]3(C)C(=CCC4[C@@]5(C)C(=O)C[C@H](O)[C@@](C)(CO)C5CC[C@]43C)[C@@H]2C1 (stereo not given in full) | 63.3% [at 17.3 µM] (inactive) |  |
| C=C[C@@H]1[C@H](O[C@@H]2O[C@H](CO)[C@@H](O)[C@H](O)[C@H]2O)OC=C(C(=O)O)[C@H]1CCOC(=O)/C=C/c1ccc(O)c(O)c1 | 67.3% [at 17.3 µM] (inactive) |  |
| COc1ccc(NS(=O)(=O)c2sc3ccc(Cl)cc3c2C)cc1N1CCNCC1 |  | 14.6 µM (active) |
| COc1cc(CNC(=O)CCCC/C=C/C(C)C)ccc1O |  | 18.4 µM (active) |
| COc1ccccc1-c1nc(SCC(=O)Nc2ccc(C)c(C)c2)n[nH]1 |  | 16.4 µM (active) |
| Oc1cccc(-c2nc(N3CCOCC3)c3sccc3n2)c1 |  | 2.06 µM (active) |
| O=C(OCCOCCO)c1ccccc1Nc1cccc(C(F)(F)F)c1 |  | 14.6 µM (active) |
| Cc1ccc(C)c(-c2cc(C(F)(F)F)nn2-c2ccc(S(N)(=O)=O)cc2)c1 |  | 14.6 µM (active) |
| CC(C)c1ccc(-c2cc(=O)c3ccccc3o2)cc1 |  | 13 µM (active) |
| Cc1cc(C)cc(Oc2ccc(CNC(=O)[C@H](C)N)cc2C)c1 |  | 16.6 µM (active) |
| O=C(NO)c1ccc(CC(=O)N(CCO)c2ccccc2)cc1 |  | 16.4 µM (active) |
| CCC(=O)O[C@]1(C(=O)CCl)[C@@H](C)C[C@H]2[C@@H]3C[C@H](F)C4=CC(=O)C=C[C@]4(C)[C@@]3(F)[C@@H](O)C[C@@]21C |  | 18.4 µM (active) |
